G9a block = inhibitors of human histone lysine methyltransferase G9a | G9a H3K9 monomethylation, AlphaScreen, 2 h | Potency, µM (highest dose often 102 µM), without a hit: at the highest dose activity, negative = inhibition, most hits filed as inhibitors | 350,000 tested, 8.8% active; further: on the % scale 0 is the no-effect control and ±100 the full control effect; nearly all actives have a fitted effect of over 75% in size
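Chemiluminescent proximity detection of H3K9 monomethylation, read after 10 min bead incubation in the dark. Reaction: 20 nM G9a, 500 nM biotin-H3K9 peptide, 20 uM SAM cofactor, 2 h, room temperature, following 15 min enzyme-compound preincubation.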
PLK1 PBD inh = inhibitors of human PLK1 polo-box domain binding; P53350; Plk1 PBD binding of FITC phosphopeptide, fluorescence polarization; Potency, µM, for the others: max response, negative = inhibition, most hits filed as inhibitors; 360,000 tested, 2.8% active; AID 720504; further: series mostly up to about 57 µM; on the % scale 0 is the no-effect control and ±100 the full control effect; nearly all actives have a fitted effect of over 65% in size
BAZ2B block = inhibitors of human BAZ2B bromodomain; AID 504333; AlphaScreen BAZ2B-H3K14Ac peptide displacement; Potency, µM (top dose mostly 114 µM), inactives show at the top dose activity change, negative = inhibition, hits mostly inhibitors; Q9UIF8; 360,000 tested, 4.4% active; further: on the % scale 0 is the no-effect control and ±100 the full control effect; nearly all actives have a fitted effect of over 60% in size
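Multi-concentration screen (max 110 uM) measuring displacement of acetylated histone H3 peptide from BAZ2B by AlphaScreen, using 50 nM protein, 50 nM peptide and 10 ug/mL streptavidin donor plus Ni-chelate acceptor beads.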
Sfp PPTase inh = blocks B. subtilis Sfp PPTase activity | Q9F4F7 | Potency, µM, without a hit: largest response in the series, negative = inhibition, usual class: inhibitors | Biochemical Sfp PPTase activity, qHTS | 310,000 tested, 3.5% active;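 further: the enzyme is Sfp with the accession as filed and its product quenches rhodamine fluorescence; 0% = enzyme reaction without inhibitor and -100% = no enzyme wells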
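Step 1, compound plus 15 nM Sfp-PPTase, 15 min, room temperature. Step 2, add rhodamine-CoA (5 uM) and BHQ-2-YbbR (12.5 uM). Step 3, read 525/598 nm fluorescence at 0 and 30 min.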
JMJD2A Tudor inh = inhibitors of human JMJD2A Tudor domain | 390,000 tested, 4.4% active | AID 504339 | Potency, µM (top dose mostly 114 µM), inactives show top-dose activity change, negative = inhibition, hits mostly inhibitors | AlphaScreen JMJD2A-Tudor / H3K4me3 peptide binding | O75164; further: on the % scale 0 is the no-effect control and ±100 the full control effect; nearly all actives have a fitted effect of over 50% in size
HP1b chromo inh = blocks HP1-beta chromodomain binding to methylated histone tails. 390,000 tested, 0.56% active. Potency, µM (titrated, usually from 114 µM), for inactives: top-dose activity change, negative = inhibition, hits mostly inhibitors. AlphaScreen HP1-beta / biotin-H3K9me3 peptide binding. P83916. AID 540317; further: nearly all actives have a fitted effect of over 70% in size
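AlphaScreen: HP1-beta (50 nM) preformed 30 min with biotin-H3(1-18)K9me3 peptide (50 nM) in PBS pH 7.4, 0.01% Tween-20. Compound added for 30 min at RT, then streptavidin donor/nickel chelate acceptor beads (10 ug/mL) for 30 min.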
An asterisk follows results filed as active; ? = inconclusive; . = no result shown; [ ] = another dose, or the depositor's remark. Hits are enriched below; roughly 12% of the tested compounds scored in any of these assays. The call rests on the fitted dose curve; in most records, active means well fitted curve in the direction sought with a large enough effect; inconclusive means small, poorly fitted or top-dose-only effect, or another doubt; inactive means no such curve, though single readings can be large; an effect the other way counts as inactive or inconclusive. Potency means the concentration at half of the fitted maximal effect.

SMILES	G9a block	PLK1 PBD inh	BAZ2B block	Sfp PPTase inh	JMJD2A Tudor inh	HP1b chromo inh
CC[C@]12c3[nH]c4cc(CCC(=O)N(C)C)ccc4c3CCN1C(=O)[C@@H](CC(=O)NCCCn1ccnc1)C[C@@H]2C(=O)N1CCN(C(=O)c2ccco2)CC1	.	-6%	.	.	-9%	?
CCn1ccc(C(=O)Nc2ncc(C)s2)n1	48%	-12%	1%	-3%	-20%	13%
COc1ccc(C(=O)/C=C/c2ccc(OCc3ccccc3)cc2)cc1CSCC(=O)O	56%	24µM*	-6%	8%	56µM*	-17%
CCOc1ccc(C(=O)N/N=C(\c2ccccc2)c2ccccn2)cc1	7%[59 µM]	-4%	79µM*	-14%	-34%	15%
Cc1nnc(N2C(=O)c3oc4ccccc4c(=O)c3C2c2ccco2)s1 (configuration not stated)	20µM*	-20%	-13%	?	-30%	25%
C#CCOCCOCCOCCNc1nc(N2CCN(C(=O)[C@H](CCC(=O)O)n3cc([C@@H](N)CO)nn3)CC2)nc(N2CCN(C(=O)[C@H](CCC(=O)O)n3cc([C@@H](N)CCSC)nn3)CC2)n1	.	-13%	.	.	79µM*	7%
CCOCCCn1c(=S)[nH]c2cc(C(=O)N3CCOCC3)ccc2c1=O	?	-5%	?	79µM*	22µM*	17%
O=C(O)c1cccc(-n2sc3ccccc3c2=O)c1	7%[0.501 µM]	1.2µM*	8.9µM*	.	2.8µM*	73%
CCOC(=O)c1c(C)n(-c2ccc(C)cc2)c2ccc(OCC(O)CN3CCN(C)CC3)cc12 (configuration not stated)	50µM*	3%	.	40µM*	?	1%
COc1ccc(C(=O)c2ccc(O)cc2)c(O)c1O	.	.	.	28µM*	.	.
CC(=O)NCc1ccc(S(=O)(=O)N2CCCN(C)CC2)cc1	79µM*	3.8µM*	-14%	-26%	25µM*	4%
O=C(NCc1ccccc1)c1nc(S(=O)(=O)Cc2ccccc2)ncc1Cl	-3%[0.501 µM]	?	-15%	?	-28%	12%
COc1ccc(NC(=O)c2oc3ccccc3c2NC(=O)c2cc(OC)c(OC)c(OC)c2)cc1	?	.	-6%	.	-26%	28%
Cc1ccc(-n2ncc3c(=O)n(Cc4ccccc4C)cnc32)cc1C	3%[59 µM]	.	-1%	.	-2%	18%
COC(=O)c1cc2c(s1)c1cnn(Cc3ccccc3F)c(=O)c1n2C	?	.	0%	.	.	.
[O-][N+](=Cc1ccccc1)c1ccc(Cl)cc1	.	21µM*	.	.	-22%	1%
CN1C(=O)C(C)(C)c2cc(S(=O)(=O)N3CCCC3C(=O)Nc3ccc(F)cc3)ccc21 (configuration not stated)	1%[59 µM]	.	-7%	.	2%	38%
Cc1cccc(C)c1OCc1cc(C(=O)N(Cc2nccn2C)C(C)C)no1	.	-6%	-31%	13%	-23%	24%
CC[C@H](C)C(=O)O[C@H]1CCC=C2C=C[C@H](C)[C@H](CC[C@@H]3C[C@H](O)CC(=O)O3)C21 (some centres not stated)	8%[12.7 µM]	.	.	.	.	.
COc1ccc(CCNC(=O)c2ccc3nc(Cc4ccccc4)oc3c2)cc1OC	-5%[59 µM]	.	1%	.	-26%	26%[57 µM]
N#CC(C#N)=Cc1cccn1-c1ccc(C(=O)O)cc1	11µM*	?	20µM*	23%	?	?
CCC(CC)C(=O)Nc1c(C(=O)N2CCN(c3ccccc3F)CC2)oc2ccccc12	?	.	?	.	-33%	7%
CC(=O)c1ccccc1Oc1cc(NN2CCCCC2)c([N+](=O)[O-])cc1[N+](=O)[O-]	28µM*	-12%	32µM*	5%	?	9%
CC(C)CC1NC(=O)N(CC(=O)Nc2ccc3c(c2)OCCO3)C1=O (configuration not stated)	-10%[2.33 µM]	-1%	2%	.	-6%	35%
CC(O)c1cccc(-c2ccc(CN3C[C@]4(CO)O[C@@H](CO)C[C@@H]4S3(=O)=O)cc2)c1 (some centres not stated)	.	27µM*	.	.	-23%	31%
SMILES	G9a block	PLK1 PBD inh	BAZ2B block	Sfp PPTase inh	JMJD2A Tudor inh	HP1b chromo inh
Cc1nc2c(C(=O)NCc3ccccc3)c[nH]n2c(=O)c1Cl	79µM*	?	-1%	17%	-28%	19%
O=C(NCc1ccc2c(c1)OCO2)c1cccc([N+](=O)[O-])c1	-29%	-4%	9%	10%	-11%	11%
O=C(O)CN1C(=O)COc2ccc(S(=O)(=O)N3CCCCCC3)cc21	-48%	2%	-4%[57.1 µM]	17%	10%	32%
Cc1ccc(C)c(S(=O)(=O)N2CCN(Cc3cc4c(cc3O)OCO4)CC2)c1	1.4µM*	-11%	40µM*	.	32µM*	-30%
O=C(CC1C(=O)Nc2ccccc2N1CC(=O)N1CCCC1)Nc1ccc(Br)cc1 (configuration not stated)	0.28µM*	-2%	2%	.	-18%	28%
Cc1ccc(NC(=O)Cn2c(=O)n(CC(=O)NCCc3ccccc3)c(=O)c3ccccc32)cc1C	-15%[59 µM]	.	-4%	.	-12%	27%
CCOc1ccc(OCC)c(NC(=O)CN2CCN(c3cccc(C)c3C)CC2)c1	?	4%	?	?	1.6µM*	?
CSc1ccc(CN2CCc3c([nH]c4ccccc34)C2)cc1	.	-4%	?	-17%	3.2µM*	?
CC(=O)c1ccc(OCCOc2ccc([N+](=O)[O-])cc2)cc1	5%	-15%	-19%	0%	-12%	16%
Cc1cccc(Oc2ccc3c(c2)Oc2ccccc2NC3=O)c1	4%[59 µM]	.	50µM*	.	50µM*	-15%
O=C(COc1ccc(Br)cc1Cl)NNC(=O)c1ccccc1	-3%[2.33 µM]	-10%	9%	.	-26%	26%
Cc1ccnc(NCc2cc(C)ccc2O)c1	-90%	-2%	-7%	-9%	-6%	30%
O=S(=O)(CCc1ccncc1)c1ccc(Cl)cc1	35µM*	-3%	?	3%	-21%	7%
N#Cc1nc(-c2ccc(Cl)cc2)oc1NCc1ccco1	-8%[12.7 µM]	27µM*	-31%	11%	-8%[11.4 µM]	-31%
O=C(NCc1ccc(F)cc1)c1ccc(N2CCc3ccccc32)c([N+](=O)[O-])c1	25µM*	-13%	7.1µM*	2%	18µM*	50µM*
CN(C)C(=S)NC1CCS(=O)(=O)C1 (configuration not stated)	4%	-5%	-13%	18%	-8%[11.4 µM]	43%
CC(CCC(C)C(C)(C)C)[C@@H]1CC[C@H]2C3C[C@H](OS(O)(=S)=S)[C@H]4C[C@H](OS(O)(=S)=S)[C@@H](OS(O)(=S)=S)C[C@]4(C)[C@H]3CC[C@]12C (some centres not stated) (tested in a mixture with another compound)	.	4.7µM*	.	.	22µM*	?
